Data on eight compounds can be found in PubChem BioAssay (Tox21).

Assay [1] can be described thus: Nuclear factor erythroid 2-related factor 2/antioxidant responsive element (Nrf2/ARE) small molecule agonists: qHTS cell viability counter screen in human keratinocytes (AID 1919968; active means well fitted curve in the direction sought with a large enough effect in the repeat runs; an effect the other way counts as inactive or inconclusive; further: nearly all actives have a fitted effect of over 55% in size; further: potency means the concentration at half of the fitted maximal effect). The method in brief:
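In human HaCaT keratinocytes stably expressing an ARE-driven luciferase, compound exposure lasted 23 h at 37 C under 5% CO2. Viable cells are quantified with a protease-based fluorogenic reagent (CellTiter-Fluor) read 1 h after addition.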

A short description of assay [2]: Nuclear factor erythroid 2-related factor 2/antioxidant responsive element (Nrf2/ARE) small molecule agonists: luciferase reporter gene qHTS assay in human keratinocytes (AID 1919969). Further: nearly all actives have a fitted effect of over 35% in size. Further: potency means the concentration at half of the fitted maximal effect.
The target in assay [3] is Gonadotropin-releasing hormone receptor (Homo sapiens) (UniProt P30968). The assay is described as follows: Human gonadotropin-releasing hormone receptor (GnRHR) small molecule agonists, calcium flux assay in GnRHR-HEK293 cells (AID 1920063). Further: nearly all actives have a fitted effect of over 35% in size. The method in brief: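 Intracellular calcium rise is the read-out: engineered human GnRHR HEK293 cells, dye-loaded, are exposed to DMSO-dissolved compounds and fluorescence at Ex/Em 480/540 is tracked for 3 min.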

In assay [4] the target is KiSS-1 receptor (Homo sapiens) (UniProt Q969F8). As to the kind of experiment: Human kisspeptin (KISS1R) small molecule agonists, calcium flux assay in KISS1R-HEK293 cells (AID 1920064; active means well fitted curve in the direction sought with a large enough effect in the repeat runs; an effect the other way counts as inactive or inconclusive). A digest of the protocol: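 Concentration-response testing used 15 concentrations in triplicate on human KISS1R-expressing HEK293 cells. Calcium-dependent fluorescence (Ex/Em 480/540) was followed kinetically for 3 min after compound transfer.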

Assay [5] is described as follows: G protein-coupled receptor (GPCR) small molecule agonists, calcium flux assay: HEK293 wild type cell line counter screen (AID 1920065). The method in brief: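 Fluorescence intensity signals activation. After overnight (18 h) culture and a 1 h calcium dye load at 37 C, compounds are added by pin tool and the plate read at 480/540 nm for 3 min in 1 s steps.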
Assay [6] in a line: p53 small molecule agonists, cell-based qHTS assay with human liver microsomes (AID 1963577).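 Further: p53 response element beta-lactamase reporter cells with liver microsomes plus NADPH.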 A digest of the protocol:
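Reporter activation was measured by LiveBLAzer fluorescence intensity in p53RE-bla cells, which had been exposed to compounds for 16 h at 37 C alongside 0.5 mg/mL human liver microsomes and 0.5 mg/mL NADPH (final concentrations).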

A short description of assay [7]: p53 small molecule agonists, cell-based qHTS assay with rat liver microsomes (AID 1963578). A digest of the protocol: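 Compound in DMSO added to p53RE-bla cells 5 h post-plating; rat microsomes/NADPH 0.5 mg/mL final; 16 h, 37 C; LiveBLAzer 2 h RT.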
A short description of assay [8]: p53 small molecule agonists, cell-based qHTS assay with human liver microsomes: qHTS cell viability counter screen (AID 1963579). Further: nearly all actives have a fitted effect of over 45% in size. The method in brief: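 HLM-supplemented (0.5 mg/mL final) and NADPH-supplemented (0.5 mg/mL final) p53RE-bla cultures, 4,000 cells per well, were dosed with compounds in DMSO for 16 h at 37 C; luminescent ATP detection (CellTiter-Glo, 30 min, room temperature) quantified surviving cells.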

Assay [9] is described as follows: p53 small molecule agonists, cell-based qHTS assay with rat liver microsomes: qHTS cell viability counter screen (AID 1963580). Further: nearly all actives have a fitted effect of over 45% in size. The method in brief: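 Luminescent ATP readout (CellTiter-Glo, 30 min at room temperature) reports viability of p53RE-bla HCT-116 cells after 16 h at 37 C with test compounds under metabolic activation by rat liver microsomes and NADPH at 0.5 mg/mL final each.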

Assay [10] has as its target 5-hydroxytryptamine receptor 2A (Homo sapiens) (UniProt P28223). The assay is described as follows: 5-hydroxytryptamine receptor 2A (HTR2A) small molecule antagonists, cell-based qHTS assay (AID 1963586). Further: nearly all actives have a fitted effect of over 45% in size. Further: potency means the concentration at half of the fitted maximal effect. A digest of the protocol:
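CHO cells stably expressing human HTR2A were plated for 18 h at 37 C, then loaded with calcium dye for 1 h. Compounds were preincubated 5 min at room temperature before DOI (4 nM solution) was added. Kinetic fluorescence was read for 3 min.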

Assay [11] shares this target. As to the kind of experiment: 5-hydroxytryptamine receptor 2A (HTR2A) small molecule agonists, cell-based qHTS assay (AID 1963587). Further: nearly all actives have a fitted effect of over 30% in size. A digest of the protocol:
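HTR2A-CHO cells, plated 18 h at 37 C/5% CO2, dye-loaded 1 h at 37 C; compounds in DMSO added by pin tool (agonist mode). Intracellular calcium flux read as kinetic fluorescence on FDSS over 2 min at 1 s intervals.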

The target in assay [12] is Muscarinic acetylcholine receptor M1 (Homo sapiens) (UniProt P11229). The assay is described as follows: Cholinergic receptor muscarinic 1 (CHRM1) small molecule antagonists, cell-based qHTS assay (AID 1963588). Further: nearly all actives have a fitted effect of over 40% in size. Further: potency means the concentration at half of the fitted maximal effect. A digest of the protocol:
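Compounds were tested at 15 concentrations in three independent runs. Dye-loaded CHRM1-CHO cells were exposed 5 min at room temperature before stimulation by acetylcholine added at 50nM. Intracellular calcium was read kinetically on FDSS for 3 min.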

Assay [13] shares this target. As to the kind of experiment: Cholinergic receptor muscarinic 1 (CHRM1) small molecule agonists, cell-based qHTS assay (AID 1963589). Further: nearly all actives have a fitted effect of over 35% in size. The method in brief:
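Fluorescent calcium dye reports M1 activation in stably transfected CHO cells. Compounds, 15 concentrations, added after 1 h dye loading at 37 C; kinetic reading at 1 sec intervals.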

The nature of assay [14]: cAMP Responsive Elements (CRE) small molecule agonists, cell-based qHTS assay (AID 1963590). A digest of the protocol:
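Compound exposure lasted 3 h at 37 C/5% CO2 in CRE-bla HEK 293T cells grown in assay medium with 10% dialyzed FBS and 25 mM HEPES. Reporter signal came from LiveBLAzer B/G FRET substrate, 2 h, room temperature.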

Assay [15] can be described thus: cAMP Responsive Elements (CRE) small molecule antagonists, cell-based qHTS assay (AID 1963591; active means well fitted inhibition curve with a large enough effect in the signal ratio in the repeat runs, not every such curve was filed as active; the % refers to the signal ratio). The method in brief:
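Stimulation used NKH477 at a final 0.25 uM for 3 h in compound-treated CRE-bla HEK293T cells, seeded 18 h beforehand. Reporter activity was measured with LiveBLAzer B/G FRET substrate after 2 h at room temperature.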

Assay [16] concerns the target Beta-2 adrenergic receptor (Homo sapiens) (UniProt P07550). As to the kind of experiment: Adrenergic beta2 receptor (ADRB2) small molecule antagonists, cell-based qHTS assay (AID 1963592). Further: nearly all actives have a fitted effect of over 50% in size. Further: potency means the concentration at half of the fitted maximal effect. On activity change, negative = inhibition: series mostly up to about 92 µM. The method in brief:
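Assay format: CHO-ADRB2 cells, 18-20hr seeding at 37C/5% CO2, then compound plus 1nM isoproterenol agonist mix for 0.5hr RT. Homogeneous time-resolved fluorescence cAMP detection after 1hr, expressed as 665/615 nm ratio.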

Assay [17] concerns the target D(2) dopamine receptor (Homo sapiens) (UniProt P14416). The assay is described as follows: Dopamine D2 receptor (DRD2) small molecule antagonists, cell-based qHTS assay (AID 1963595; active means well fitted inhibition curve with a large enough effect in the signal ratio in the repeat runs, with a control signal flat; the % refers to the signal ratio). The method in brief: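 Antagonist mode in DRD2-HEK293 cells: after compound addition with 0.1 mM Ro20-1724, cells received quinpirole (12 nM) and NKH477 (200 nM) for 30 min at room temperature; HTRF cAMP read after 1 h detection.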

For assay [18] the target is unchanged. As to the kind of experiment: Dopamine D2 receptor (DRD2) small molecule agonists, cell-based qHTS assay (AID 1963594). Further: nearly all actives have a fitted effect of over 35% in size. The method in brief:
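HEK293 cells stably expressing DRD2 were cultured 24 h at 37 C, then given Ro20-1724 (0.1 mM final) and compounds for 10 min at room temperature. NKH477 (200nM) was then added for 30 min. cAMP was read by HTRF.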

Assay [19] addresses Beta-2 adrenergic receptor (Homo sapiens) (UniProt P07550). As to the kind of experiment: Adrenergic beta2 receptor (ADRB2) small molecule agonists, cell-based qHTS assay (AID 1963593).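 Further: CHO cells stably overexpressing human ADRB2.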 A digest of the protocol: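 CHO cells stably over-expressing ADRB2 were plated overnight at 37C, then dosed with compounds plus a stimulation mix containing 100uM IBMX and 25uM Ro-20-1724 for 0.5hr at room temperature. cAMP was measured by HTRF competition, 1hr.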

Assay [20] can be described thus: p53 small molecule agonists, cell-based qHTS assay (AID 1963582; active means well fitted activation curve with a large enough effect in the signal ratio in the repeat runs, not every such curve was filed as active; the % refers to the signal ratio). A digest of the protocol: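 After plating, p53RE-bla cells sat 5 h in the incubator; compounds or DMSO vehicle were pinned in; a 16 h incubation at 37 C followed; FRET substrate was added and, 2 h later at RT, fluorescence was measured.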

Structures are written as SMILES. Unmarked numbers belong to inactive results. Results filed as inconclusive are left out. The source made the active and inactive calls. Unless noted, the call rests on the fitted dose curve.
On the % scale 0 is the no-effect control and ±100 the full control effect.

Chain of Beta-2 adrenergic receptor (Homo sapiens) (P07550 whole entry, looked up): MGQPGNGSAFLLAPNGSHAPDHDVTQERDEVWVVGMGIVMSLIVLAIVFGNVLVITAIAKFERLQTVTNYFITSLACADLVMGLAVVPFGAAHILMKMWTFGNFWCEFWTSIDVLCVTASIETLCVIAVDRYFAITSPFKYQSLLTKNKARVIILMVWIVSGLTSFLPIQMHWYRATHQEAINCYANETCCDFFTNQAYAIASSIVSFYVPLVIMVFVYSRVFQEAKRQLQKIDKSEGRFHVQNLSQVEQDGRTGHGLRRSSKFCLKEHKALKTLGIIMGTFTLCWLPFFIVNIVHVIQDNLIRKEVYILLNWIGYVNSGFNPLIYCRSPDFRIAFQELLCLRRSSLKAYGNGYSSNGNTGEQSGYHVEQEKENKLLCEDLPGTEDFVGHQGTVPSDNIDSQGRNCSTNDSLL
Chain of Muscarinic acetylcholine receptor M1 (Homo sapiens) (P11229 whole entry, looked up): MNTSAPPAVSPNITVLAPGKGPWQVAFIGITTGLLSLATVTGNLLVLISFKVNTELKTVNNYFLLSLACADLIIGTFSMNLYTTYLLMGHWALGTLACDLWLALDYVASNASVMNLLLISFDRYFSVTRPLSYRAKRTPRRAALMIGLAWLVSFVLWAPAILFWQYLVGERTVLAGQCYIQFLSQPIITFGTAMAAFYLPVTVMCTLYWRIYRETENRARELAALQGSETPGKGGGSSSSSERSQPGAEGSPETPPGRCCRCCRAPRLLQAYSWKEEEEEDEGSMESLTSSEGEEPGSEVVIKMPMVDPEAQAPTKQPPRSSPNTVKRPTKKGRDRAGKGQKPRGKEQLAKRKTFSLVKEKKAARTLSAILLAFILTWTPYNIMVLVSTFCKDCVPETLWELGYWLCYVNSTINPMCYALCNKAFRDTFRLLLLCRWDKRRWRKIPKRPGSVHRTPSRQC
Chain of 5-hydroxytryptamine receptor 2A (Homo sapiens) (P28223 whole entry, looked up): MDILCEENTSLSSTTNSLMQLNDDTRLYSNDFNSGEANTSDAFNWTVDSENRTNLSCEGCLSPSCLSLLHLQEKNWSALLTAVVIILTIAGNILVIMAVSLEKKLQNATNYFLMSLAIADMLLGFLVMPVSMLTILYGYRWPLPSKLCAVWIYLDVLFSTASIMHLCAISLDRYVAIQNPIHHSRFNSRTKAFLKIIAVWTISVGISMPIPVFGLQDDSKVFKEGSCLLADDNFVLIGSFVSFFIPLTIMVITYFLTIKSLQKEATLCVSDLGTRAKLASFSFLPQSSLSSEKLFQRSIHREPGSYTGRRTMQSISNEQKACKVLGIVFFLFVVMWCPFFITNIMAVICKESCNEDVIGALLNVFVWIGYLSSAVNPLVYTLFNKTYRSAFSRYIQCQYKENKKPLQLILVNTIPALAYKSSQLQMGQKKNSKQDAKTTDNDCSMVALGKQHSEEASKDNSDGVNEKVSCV
Chain of Gonadotropin-releasing hormone receptor (Homo sapiens) (P30968 whole entry, looked up): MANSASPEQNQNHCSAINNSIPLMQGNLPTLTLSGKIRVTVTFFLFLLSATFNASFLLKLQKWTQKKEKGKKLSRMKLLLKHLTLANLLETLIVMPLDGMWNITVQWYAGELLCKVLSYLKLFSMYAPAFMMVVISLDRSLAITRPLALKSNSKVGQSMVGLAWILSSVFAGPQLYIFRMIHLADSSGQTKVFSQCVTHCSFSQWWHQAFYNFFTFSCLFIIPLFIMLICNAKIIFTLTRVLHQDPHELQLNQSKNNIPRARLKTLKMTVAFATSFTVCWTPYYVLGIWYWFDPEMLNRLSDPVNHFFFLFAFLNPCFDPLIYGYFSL
Chain of KiSS-1 receptor (Homo sapiens) (Q969F8 whole entry, looked up): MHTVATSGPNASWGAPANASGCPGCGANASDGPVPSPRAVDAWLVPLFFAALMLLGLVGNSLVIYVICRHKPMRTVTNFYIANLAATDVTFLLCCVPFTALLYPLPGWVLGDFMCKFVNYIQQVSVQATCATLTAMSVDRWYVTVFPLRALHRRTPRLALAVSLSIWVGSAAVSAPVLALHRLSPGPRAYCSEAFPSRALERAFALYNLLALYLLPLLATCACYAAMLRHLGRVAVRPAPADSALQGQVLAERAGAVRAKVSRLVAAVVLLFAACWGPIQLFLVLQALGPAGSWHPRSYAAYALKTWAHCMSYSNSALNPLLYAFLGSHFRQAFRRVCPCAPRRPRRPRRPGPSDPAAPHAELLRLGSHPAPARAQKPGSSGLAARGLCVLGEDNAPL
Chain of D(2) dopamine receptor (Homo sapiens) (P14416 whole entry, looked up): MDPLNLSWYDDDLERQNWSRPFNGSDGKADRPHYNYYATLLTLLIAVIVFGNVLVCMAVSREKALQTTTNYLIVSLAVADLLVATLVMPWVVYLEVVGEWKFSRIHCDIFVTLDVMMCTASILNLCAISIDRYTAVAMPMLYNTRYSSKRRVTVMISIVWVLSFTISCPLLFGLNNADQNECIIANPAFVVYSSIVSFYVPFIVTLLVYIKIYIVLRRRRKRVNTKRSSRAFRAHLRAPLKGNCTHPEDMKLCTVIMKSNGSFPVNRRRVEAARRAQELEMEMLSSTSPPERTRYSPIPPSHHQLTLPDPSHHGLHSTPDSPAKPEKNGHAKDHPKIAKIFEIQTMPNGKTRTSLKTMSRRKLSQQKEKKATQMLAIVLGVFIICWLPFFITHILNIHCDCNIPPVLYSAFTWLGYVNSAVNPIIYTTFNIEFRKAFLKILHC

In the case of `C=COC(=O)C(C)(CC)CCC(C)C` (centres undefined), the Potency entry in [1], in assay [2], in [3], in [6], in assay [7] and in assay [8] was “inactive” in each case. The Potency entry in assay [9], in assay [10], in [11], in assay [12], in assay [13] and in assay [14] was “inactive” throughout. Also, the Potency entry in [15], in [16] and in [17] was “inactive” in each case. The result in assay [4] and in assay [5] was inactive.
Take `CCN(CC)C(C)CN1c2ccccc2Sc2ccccc21` (centres undefined): the Potency entry in [1], in assay [2], in [3], in [6], in [7] and in assay [8] was “inactive” throughout. Besides, the Potency result in assay [9], in assay [11], in assay [13], in assay [14], in assay [15] and in assay [16] was “inactive” throughout. Further, the Potency result in [18] and in assay [17] was “inactive” each time. The result in assay [4] and in [5] was inactive.
For the compound `Clc1ccc(C(Cn2ccnc2)OCc2c(Cl)cccc2Cl)c(Cl)c1` (centres undefined), the Potency in [1] is 23.7 µM (active); in assay [2], 11.9 µM (active); in assay [12], 11.6 µM (active). The Potency entry in assay [3], in assay [6], in [7], in [8], in assay [9] and in [13] was “inactive” in each case. The Potency entry in assay [14], in [16], in [19] and in assay [17] was “inactive” each time. In addition, the outcome in assay [4] and in assay [5] was inactive.
As for `O[C@@H](CNC[C@H](O)[C@H]1CCc2cc(F)ccc2O1)[C@@H]1CCc2cc(F)ccc2O1`, the results for the Potency in [1], in [10] and in [16] were 23.7 µM (active), 18.3 µM (active) and 0.15 µM (active), respectively. Besides, the Potency result in [2], in assay [3], in assay [6], in assay [7], in assay [8] and in assay [9] was “inactive” each time. Also, the Potency entry in assay [15] and in [18] was “inactive” each time. In addition, the outcome in [4] and in assay [5] was inactive.
With `NC1CCN(c2nc3c(cc2F)c(=O)c(C(=O)O)cn3-c2ccc(F)cc2F)C1` (centres undefined), the Potency result in [1], in assay [2], in [3], in assay [6], in assay [7] and in assay [8] was “inactive” each time. In addition, the Potency result in assay [9], in [20], in assay [18] and in assay [17] was “inactive” throughout. Also, the outcome in assay [4] and in [5] was inactive.
Regarding `N#Cc1cc2ccccc2c2ccccc12`, the Potency result in assay [1], in assay [2], in assay [3], in assay [6], in assay [7] and in assay [8] was “inactive” in each case. The Potency result in [9], in [10], in assay [11], in [13], in assay [14] and in [15] was “inactive” throughout. Further, the Potency entry in [16], in [18] and in assay [17] was “inactive” each time. Further, the result in assay [4] and in assay [5] was inactive.
As to `CN1CCN(c2c(F)cc3c(=O)c(C(=O)O)cn4c3c2OCN4C)CC1`, the activity change, negative = cytotoxicity in assay [1] is 9.2% [at 19 µM]; in [8], -4.82% [at 13.5 µM]; in [9], -2.46% [at 13.5 µM]. The activity, positive = activation in [2] was -3.8% [at 19 µM]. Also, the activity change in assay [3] is 0.0141% [at 11.8 µM, hits give high values]. Further, the activation is -1.38% [at 15.8 µM] in assay [4]; -0.0119% [at 11.8 µM] in assay [5]; 0.808% [at 13.5 µM] in assay [6]; -0.432% [at 13.6 µM] in assay [7]; -1.68% [at 15.9 µM] in assay [11]; 11.6% [at 19 µM] in assay [18]. In addition, the activity, negative = inhibition is -5.02% [at 12.7 µM] in assay [10] and -0.388% [at 12.6 µM] in assay [12]. The activity change, negative = inhibition in [15] is -9.33% [at 18.9 µM]; in assay [16] it was 2.14% [at 19 µM]; in assay [17] it was 2.83% [at 18.9 µM]. Moreover, the Potency entry in assay [19] is “inactive”.
On to `O=C1c2ccccc2C(=O)c2cc(Cl)ccc21`, for which the activity change, negative = cytotoxicity was -4.18% [at 8.39 µM] in [1], 3.98% [at 5.99 µM] in assay [8] and 0.229% [at 5.99 µM] in [9]. For the same compound, the activity, positive = activation in assay [2] is 3.42% [at 8.39 µM]. Moreover, the activity change in assay [3] is -1.12% [at 5.22 µM, hits give high values]. Further, the activation in [4] was -0.408% [at 6.97 µM]; in assay [5] it was -1.07% [at 5.23 µM]; in [6] it was -0.0412% [at 5.99 µM]; in assay [7], 1.77% [at 5.99 µM]; in [11], -2.59% [at 7.02 µM]; in [13], -0.206% [at 6.97 µM]. In addition, the activation in assay [18] is 1.23% [at 8.39 µM]. The results for the activity, negative = inhibition in [10] and in assay [12] were 0.237% [at 5.62 µM] and -8.9% [at 5.58 µM], respectively. Besides, the activity change, negative = inhibition is -1.91% [at 8.39 µM] in assay [15], -7.09% [at 8.39 µM] in assay [16] and -1.19% [at 8.38 µM] in assay [17].
